Our source for the growth values is PubChem BioAssay (NCI).

About 83,000 compounds went through this panel and 20% of them were active in at least one assay; those are over-represented in the sample as a whole.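 Single-dose data. Exposure time 48 hours. Values below 10 considered active.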 A number with no mark means an inactive call. The source made the active and inactive calls.

This test relates to MOLT-4 leukemia. As to the kind of experiment: NCI-60 one-dose screen, 48 h (100 = growth as untreated, 0 = no growth, -100 = all killed). The conditions noted are these: 10 µM unless noted.
Regarding `CC(=O)Nc1nc(C(=O)N2N=C(C)/C(=C/c3cccs3)C2=O)cs1`, the growth was 79.1%.
As to `CN1C(=O)[C@H]2c3c1cccc3[C@@]13NC(=O)O[C@H]1[C@H](CCC3(C)C)C2(C)C`, the growth is 79.4%.
The same measure for `CC(=O)C1CCC(C)=CC1=O` (centres undefined): 88.3%; for `COc1cccc(-n2cc(-c3nc(Cl)c4ccccc4n3)nn2)c1`: 104%.
The same measure for `Nc1c(C(=O)Nc2cccc(Cl)c2Cl)sc2nc3c(cc12)C(=O)CCC3`: 106%; for `COc1cc(/C=C2\CCCC3=C2NC(C)=NC3c2cc(OC)c(OC)c(OC)c2)cc(OC)c1OC` (centres undefined): -22.9% (active).
On to `O=c1[nH]c(-c2cn(-c3ccc(Cl)cc3)nn2)nc2ccccc12`, for which the growth is 93.7%.
For `CC/C(=C(\c1ccc(O)cc1)c1ccc(OCCN(C)CCN(C)C(=O)CCC(=O)c2c(C)[nH]c(/C=C3\N=C(c4ccc[nH]4)C=C3OC)c2C)cc1)c1ccccc1` the value was 71.7%; for `Cc1cc(Nc2nc(-c3ccncc3)nc3ccccc23)n[nH]1`, 60.5%.
The same measure for `COc1cc(C2C=C(C)N=C3SC=CN32)cc(OC)c1OC` (centres undefined): 102%.
The same measure for `COC1=CC(c2ccc[nH]2)=N/C1=C\c1[nH]c(C)c(C(=O)CCC(=O)Oc2ccc3c(c2)CCC2C3CC[C@]3(C)[C@@H](O)CC[C@@H]23)c1C` (some centres undefined): -9.7% (active); for `Cc1ccc(Cn2c(-c3nonc3N)nc3ccccc32)cc1`: 56.2%.
Take `O=C(Nc1ccccc1)OCC1OCOC(COC(=O)Nc2ccccc2)C1OC(=O)Nc1ccccc1` (centres undefined): the growth is 73.8%.
For `CC1=CNNc2c3ncnc-3ncn21`, the growth is 91.9%.
The same measure for `CCN(CC)c1cc(/C=C/c2ccc(OC)c(OC)c2)nc2cc(F)c(F)cc12`: 49.2%.
The same measure for `CCCCCCCCCCCCOB(OCCCCCCCCCCCC)OCCCCCCCCCCCC`: 95.2%.
For `c1ccn2nnnc2c1` the value was 101%.
For `Nc1c(C(=O)Nc2c(Cl)cccc2Cl)sc2nc3c(cc12)CCCCC3`, the growth is 54.4%.
For `COc1ccc(-n2c(C)cc(-c3ccccc3)c2C)cc1` the value was 17.8%; for `COc1cc2c(cc1OC)C1(C)N(CC2)C(=O)OC1(C)C` (centres undefined), -75.3% (active).
With `COc1ccc(/C=C/c2nc(N3CCOCC3)c3nc(Cl)c(Cl)cc3n2)cc1OC`, the growth is 87.6%.
In the case of `Cc1cccc(NC(=O)c2sc3nc4c(cc3c2N)CCCC4)c1`, the growth is 33.6%.
Regarding `O=C(/C=C/c1ccccc1)n1c(-c2ccc(Cl)cc2)nc2ccccc21`, the growth was 21.9%.
Take `COc1cc(Cn2c(-c3nonc3N)nc3ccccc32)ccc1C`: the growth is 21.2%.
For `Clc1ccc(-c2nc(-c3ccco3)cn3ccnc23)cc1` the value was 80%.
For `Oc1ccc(N=Cc2ccccc2)cc1` the value was 3.61% (active).
For `CCCCCc1c(C)[nH]c(/C=c2\[nH]/c(=C3/C=c4ccccc4=N3)cc2OC)c1C` the value was -23.1% (active).
Take `COc1cc2nc(Cl)nc(NCCO)c2cc1OC`: the growth was 101%.
The same measure for `CCC1CCc2nc3sc(C(=O)Nc4ccccc4C)c(N)c3cc2C1` (centres undefined): 39.7%.
The same measure for `Cc1cc(Nc2nc(C(=O)Nc3ccccc3)nc3ccccc23)n[nH]1`: 55.4%; for `c1ccc2nc(-c3ccc4ccccc4n3)ccc2c1`: 88.3%.
As to `Clc1nc2ccccc2nc1CI`, the growth is 20.2%.
Consider `Cc1cccc(NC(=O)c2sc3nc4c(cc3c2N)CCC4)c1C`, for which the growth is 22.6%.
The same measure for `Clc1cccc(Cl)c1Cn1c(-c2cncs2)nc2ccccc21`: 62.9%; for `Clc1ccc(/C=C/c2nc(N3CCOCC3)c3nc(Cl)c(Cl)cc3n2)cc1`: 88%.
The same measure for `Cc1cc(Nc2nc(-c3ccc(F)cc3)nc3ccccc23)n[nH]1`: 64.1%.
The same measure for `COC(=O)[C@H]1[C@H](OC)[C@@H](OC(=O)/C=C/c2ccncc2)CC2CN3CCc4c([nH]c5cc(OC)ccc45)[C@@H]3C[C@@H]21` (some centres undefined): 78.2%; for `CN(C)c1ncc(-c2ccc(C(F)(F)F)cc2)c(NC2CCCCCC2)n1`: 76.5%.
With `CC(=O)Nc1ccc(S(=O)(=O)N2C(=O)CCC2C(=O)Nc2ccccc2)cc1` (centres undefined), the growth is 28.8%.
